Compound activity from PubChem BioAssay.
Hits are enriched below; roughly 12% of the tested compounds scored in any of these assays.
AMA1 RON2 block: disrupts binding of P. falciparum AMA1 to RON2 | 0.2% of 360,000 active | AID 720542 | Potency, µM (top dose mostly 58.2 µM), inactives show at the top dose activity change, negative = inhibition, hits mostly inhibitors | AlphaScreen AMA1-biotinylated RON2 peptide binding;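 further: 0% = vehicle wells and -100% = peptide control; nearly all actives have a fitted effect of over 45% in size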
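AMA1 (3D7) with his tag at 25 nM final met compounds first, then biotinylated RON2 peptide at 25 nM; detection used donor plus acceptor beads, 10 µg/mL apiece, read by AlphaScreen after 30 min at room temperature.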
HCV inh: inhibitors of hepatitis C virus infection; Huh7.5.1 HCVcc-Cre infection, luciferase reporter, 44 h; Potency, µM (doses to about 41.8 µM), inactives show at the top dose activity change, negative = inhibition, hits mostly inhibitors; 3.4% of 340,000 active; further: on the % scale 0 is the no-effect control and ±100 the full control effect
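Reporter virus HCVcc-Cre (~0.5 moi) infects cells exposed to compound; seeding density 1,000 cells/well with 4 h settling beforehand. Luminescence, 15 sec read, taken 44 h post-infection following a 15 min RT substrate incubation.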
SARS PLpro yeast: SARS-CoV PLP inhibition in yeast; Potency, µM (top dose mostly 32.9 µM), without a hit: at the top dose activity, positive = growth rescue, hits mostly activators; 0.19% of 330,000 active; S. cerevisiae expressing SARS-CoV PLpro, growth rescue; calls by dose curve; further: 0% is about no effect; nearly all actives have a fitted effect of over 55% in size
Pf growth 48h: P. falciparum growth inhibition at 48 hours (one generation). P. falciparum luciferase growth in erythrocytes, 48 h. 5.9% of 310,000 active. AID 504832. Potency, µM (series often up to 28.7 µM), inactives show at the highest dose activity change, negative = inhibition, actives largely listed as inhibitors; further: on the % scale 0 is the no-effect control and ±100 the full control effect
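First compound was added to culture medium, then infected red cells at 0.1% parasitemia and 2% hematocrit (final). After incubation at 37 C under 5% CO2, luciferase detection reagent was dispensed and light output recorded.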
Pf growth 96h: P. falciparum growth inhibition at 96 hours; AID 504834; Potency, µM (doses to about 28.7 µM), without a hit: at the top dose activity change, negative = inhibition, hits mostly inhibitors; P. falciparum luciferase reporter growth, 96 h; 6.9% of 320,000 active; further: on the % scale 0 is the no-effect control and ±100 the full control effect
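96 h incubation, 37 C, 5% CO2, of luciferase-reporter P. falciparum-infected RBCs (2% hematocrit, 0.05% parasitemia final) with test compounds; endpoint luminescence.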
NS1 function inh: inhibitors of influenza NS1 protein function. 0.4% of 270,000 active. Potency, µM (series often up to 46.1 µM), without a hit: at the top dose activity, positive = more growth. AID 2326; calls by dose curve; further: actives are rising curves; nearly all actives have a fitted effect of over 50% in size
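In this qHTS, NS1 from influenza A is expressed in budding yeast, where it slows growth. Cells are switched from glucose to 2% galactose medium (pH 6.0, -URA), treated with compound, and growth recovery is read at OD600.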
Numbers without * were called inactive; i = inactive; ? = inconclusive; . = no result given; [ ] = dose if it differs, or a comment. Unless noted, the call rests on the fitted dose curve; in most records, active means well fitted curve in the direction sought with a large enough effect; inconclusive means small, poorly fitted or top-dose-only effect, or another doubt; inactive means no such curve, though single readings can be large; an effect the other way counts as inactive or inconclusive. Potency means the concentration at half of the fitted maximal effect.

SMILES	AMA1 RON2 block	HCV inh	SARS PLpro yeast	Pf growth 48h	Pf growth 96h	NS1 function inh
Cc1ccc(N(CC(=O)N(C)Cc2ccccc2)S(C)(=O)=O)cc1C	13.2%	10.6%	2.4%	-0.7%	?	4.0%
COc1ccc(CCNC(=O)c2cc3c(=O)n4ccccc4nc3n(CCCN3CCOCC3)c2=N)cc1OC	-16.2%	?	-3.4%	2.33µM*	2.08µM*	6.8%
CCC(=O)Nc1nc2ccccc2n1Cc1ccc(C)cc1	112.6%	-27.4%	12.5%	2.94µM*	0.2%	-17.5%
CCc1nnc(NS(=O)(=O)c2ccc(NC(=O)c3ccc(C#N)cc3)cc2)s1	-8.6%	9.1%	10.5%	?	10.4µM*	?
COc1ccc(C(C(=O)NC(C)(C)C)N(CCc2ccccc2)C(=O)CCC(=O)Nc2cc(C)on2)cc1 (stereo unspecified)	-9.2%	-16.1%	1.1%	11.7µM*	1.8%	14.4%
Cc1ccccc1NC(=S)NC(NC(=O)c1ccccc1C)C(Cl)(Cl)Cl (stereo unspecified)	15.4%	?	4.5%	?	2.62µM*	?
CN(C(=O)CSc1nccc(=O)[nH]1)C1CCCCC1	9.7%	6.0%	3.7%	.	.	.
C[C@H](CO)N1C[C@H](C)[C@@H](CN(C)S(=O)(=O)c2ccccc2F)Oc2ncc(Br)cc2C1=O	-4.6%	.	.	.	.	.
CCSc1ccccc1C(=O)Nc1ccc([N+](=O)[O-])cc1OC	5.6%	?	-0.5%	?	-1.6%	-9.5%
COc1ccc(OC)c(-c2nn(-c3ccccc3)cc2C(=O)N2CCc3ccccc3C2)c1	-19.4%	?	-6.9%	10.4µM*	?	.
O=S(=O)(c1ccc(Cl)nc1)N1CCN(c2ncccn2)CC1	3.6%	7.5%	0.2%	-9.2%	-10.1%	-0.1%
CCCn1c(SCC(=O)N2CCN(C(C)=O)CC2)nc2sc3c(c2c1=O)CCC3	145.6%	0.8%	4.3%	?	13.1µM*	6.4%
COc1cc(C)ccc1S(=O)(=O)n1nc(C)cc1C	-14.3%	-4.1%	-0.3%	-8.2%	31.3%	6.2%
NCCNC(=S)S	.	.	.	.	.	-30.2%
CCC(C)(C)C1CCc2nc3ccccc3c(C(=O)OC(C)C(=O)Nc3c(C)n(C)n(-c4ccccc4)c3=O)c2C1 (stereo unspecified)	7.9%	?	-8.7%	?	10.4µM*	6.7%
Cc1nn(C2CCS(=O)(=O)C2)c(Cl)c1/C=C/C(=O)OCC(=O)Nc1ccccc1OC(F)F (stereo unspecified)	10.2%	-5.9%	-4.2%	-21.0%	.	-9.7%
CCc1ccccc1NC(=S)N(CCN(C)C)C(C)c1ccccn1 (stereo unspecified)	-34.6%	22.4µM*	-1.0%	-3.3%	.	-0.7%
COc1ccc(/C=N\NC(=O)c2ccccc2Br)cc1COc1ccccc1	0.0%	14.1µM*	0.8%	9.3%	-20.2%	-9.9%
Cc1cccc(NC(=O)CC23CC4CC(C2)CC(n2nnc(C)n2)(C4)C3)c1	4.4%	-10.9%	3.8%	?	13.1µM*	-13.8%
Clc1ccc(OCc2noc(-c3ccsc3)n2)c(Cl)c1	5.3%	-8.5%	-0.7%	92.0%	i	-2.9%
CN(C)CCCCCCCCCCC(=O)/C=N/O	0.0%	-11.1%	.	.	.	.
C=C(C)Cn1c(N2CCC(Cc3ccccc3)CC2)nc2c1c(=O)[nH]c(=O)n2C	-9.7%	-11.7%	-11.0%	13.1µM*	?	-40.3%
CCOC(=O)C1=C(C)NC(C)=C(C(=O)OCC)C1C(=O)OCC(=O)NCCc1ccc(S(N)(=O)=O)cc1	11.1%	-1.8%	4.8%	?	?	.
c1ccc2c(N3CCOCC3)c3c(nc2c1)CCC3	-2.2%	?	-5.1%	-26.0%	?	1.1%
CCN(C(=O)c1cc2c(C)nc3ccccc3c2o1)c1cc(Cl)ccc1OC	-2.9%	10µM*	-8.3%	?	0.0%	-6.4%
SMILES	AMA1 RON2 block	HCV inh	SARS PLpro yeast	Pf growth 48h	Pf growth 96h	NS1 function inh
CCOc1ccccc1N1CCN(CC(O)COc2ccc3c(C)cc(=O)oc3c2)CC1 (stereo unspecified)	-0.1%	?	2.9%	8.28µM*	-2.2%	-9.1%
CN1CCN(c2nc3c(c(=O)[nH]c(=O)n3C)n2Cc2ccccc2)CC1	-16.4%	13.6%	2.5%	5.3%	0.586µM*	6.9%
Cc1ccc(/C=C/C(=O)N2CCN(S(=O)(=O)c3ccc(C)c(C)c3)CC2)o1	13.5%	-10.9%	-32.6%	?	5.86µM*	-6.4%
COCc1cc(=O)[nH]c(-c2ccccc2)n1	-1.3%	6.2%	-0.1%	-16.6%	-47.8%[5.75 µM]	.
O=C(NNC(=O)c1ccncc1)c1ccccc1	4.5%	17.9%	-0.4%	11.3%[0.00184 µM]	?	0.4%
CC(C(=O)Nc1ccccc1-c1ccccc1)N1CCN(Cc2ccccc2)CC1 (stereo unspecified)	-21.2%	-21.4%	-1.2%	13.1µM*	?	-8.5%
Cc1ccc(S(=O)(=O)Nc2ccc3c(c2)C(=O)NC3=O)cc1[N+](=O)[O-]	-15.7%	14.0%	2.9%	10.7%	-24.3%	-1.0%
CCC1(C(=O)c2ccccc2)C(c2ccc([N+](=O)[O-])cc2)C1(C(=O)OC)C(=O)OC (stereo unspecified)	2.9%	?	-42.7%	13.1µM*	17.5%	3.5%
CCOC(=O)c1c(NC(=O)COC(=O)Cc2n[nH]c(=O)c3ccccc23)sc(C(=O)NC)c1C	16.3%	3.7%	-1.0%	.	.	.
Cc1nc(C)c(-c2csc(Nc3ccc(N)cc3)n2)s1	2.5%	?	-9.7%	18.7%	33.8%	-5.3%
CCn1c(COc2ccccc2)nnc1SCC(=O)NC1CCCCC1	-0.6%	-7.3%	-1.3%	2.94µM*	-15.6%	-2.0%
Cc1ccc(NC(=O)Cn2nnc(-c3ccccc3NC(=O)c3cccs3)n2)cc1	26.5%	?	-4.0%	13.1µM*	.	3.3%
CCNc1sc(C(=O)c2cccs2)c(N)c1C#N	-1.2%	12.6µM*	-0.4%	18.4%	1.9%	3.3%
Cc1ccc(C2CC(c3ccccc3)n3ncnc3N2)cc1 (stereo unspecified)	-4.4%	-3.0%	0.1%	-2.0%	13.1µM*	-1.9%
CCC(C)(C(=O)NC1CCCC1)N(Cc1ccco1)C(=O)c1ccc2c(c1)OCO2 (stereo unspecified)	7.3%	?	-1.7%	0.2%	?	-14.8%
Oc1ccc(Nc2nc(NCC3CCCO3)c3ccccc3n2)cc1 (stereo unspecified)	-15.5%	-21.5%	-6.1%	1.65µM*	17.3%	-13.0%
O=C(CCCCn1c(=O)c2ccccc2n(Cc2ccc(F)cc2)c1=O)NCc1ccco1	0.7%	?	1.6%	?	3.29µM*	5.3%
Cc1ccc(C(C)(C)c2ccc(C)cc2)cc1	.	.	.	4.8%	-6.3%	.
CCOC(=O)C1(CC2CCCCO2)CCN(S(=O)(=O)c2c(C)nn(C)c2C)CC1 (stereo unspecified)	18.0%	-13.1%	-0.9%	-25.7%	?	-3.4%
COc1ccccc1Nc1nn2c(=O)c3ccc(C(=O)N4CCCC(C)C4)cc3nc2s1 (stereo unspecified)	-2.5%	?	-1.1%	8.28µM*	6.4%	19.8%
